Source: PubChem BioAssay (Tox21)
Records with an inconclusive call do not appear. The source made the active and inactive calls. Unless noted, calls come from the whole dose curve; as a rule, active = well fitted curve in the direction sought with a large enough effect in the repeat runs; inconclusive = weak or mixed curves; inactive = no such curve, though single readings can be large; an effect the other way counts as inactive or inconclusive.

Assays:
[1] = qHTS assay to identify small molecule antagonists of the androgen receptor (AR) signaling pathway using the MDA cell line in the presence of 0.5 nM R1881 - cell viability counter screen (AID 1259242); note: nearly all actives have a fitted effect of over 45% in size
Method in brief: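 MDA-kb2 cells (MMTV-luciferase, AR/GR responsive) were treated with compounds plus 0.5 nM R1881 (final) for 16 hr at 37C, 0% CO2. Viability was then read in the same wells as live-cell protease fluorescence (CellTiter-Fluor, 30 min).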

[2] = qHTS assay to identify small molecule HDAC inhibitors (AID 1259364); note: top concentration of the series differs between compounds; nearly all actives have a fitted effect of over 45% in size
Method in brief: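 Wild-type HCT-116 cells, plated overnight at 37 C, exposed to compounds 2 hr at 37 C; luminogenic HDAC-Glo substrate then added 30 min at room temperature. Luminescence reports relative endogenous class I/II HDAC activity.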

[3] = qHTS assay to identify small molecule HDAC inhibitors - cell viability counter screen (AID 1259365); note: series mostly up to about 92 µM; nearly all actives have a fitted effect of over 50% in size
Method in brief: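 Viability readout: CellTiter-Glo luminescence. Wild-type HCT-116 cells, 2hr compound treatment following overnight attachment at 37 C.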

[4] = qHTS assay to identify small molecule agonists of the sonic hedgehog signaling (Shh) pathway - cell viability counter screen (AID 1259366); note: nearly all actives have a fitted effect of over 50% in size
Method in brief: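 Viability measured fluorometrically (CellTiter-Fluor, 1hr, 37C) in 3T3 Gli1-Luc reporter cells after 23hr compound exposure within a 24hr incubation at 37C/5% CO2.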

[5] = qHTS assay to identify small molecule antagonists of the sonic hedgehog signaling (Shh) pathway - cell viability counter screen (AID 1259367); note: nearly all actives have a fitted effect of over 55% in size
Method in brief: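 Using CellTiter-Fluor, viability of Gli1-Luc reporter 3T3 cells is read by fluorescence in the wells used for the Shh luciferase assay. Treatment lasts 23 hr with conditioned medium, then reagent 1 hr at 37C.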

[6] = qHTS assay to identify small molecule agonists of the sonic hedgehog signaling (Shh) pathway (AID 1259368; calls by dose curve;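 note: NIH/3T3-derived 3T3Gli1-Luc cells carrying a stable Gli1-driven firefly luciferase reporter; series mostly up to about 92 µM; nearly all actives have a fitted effect of over 15% in size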)
Method in brief: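 NIH/3T3-derived 3T3Gli1-Luc cells with stably integrated Gli1-driven firefly luciferase, 2,000 cells/well, compounds added after 4 hr. Incubated 24 hr at 37C, 5% CO2; luminescence read after 30 min with luciferase reagent at room temperature.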

[7] = qHTS assay to identify small molecule antagonists of the sonic hedgehog signaling (Shh) pathway (AID 1259369; calls by dose curve; note: nearly all actives have a fitted effect of over 45% in size)
Method in brief: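 NIH/3T3-derived Gli1-Luc reporter cells plated 4 h, dosed with compound, then stimulated with conditioned medium for 24 h at 37 C. Firefly luciferase luminescence read after 30 min with detection reagent at room temperature.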

[8] = molecular target: Estrogen receptor beta (Homo sapiens) (UniProt Q92731); test: qHTS assay to identify small molecule agonists of the estrogen receptor beta (ER-beta) signaling pathway (AID 1259377; active = well fitted activation curve with a large enough effect in the signal ratio in the repeat runs, not every such curve was filed as active; the % refers to the signal ratio)
Estrogen receptor beta (Homo sapiens), sequence (Q92731 whole entry, looked up): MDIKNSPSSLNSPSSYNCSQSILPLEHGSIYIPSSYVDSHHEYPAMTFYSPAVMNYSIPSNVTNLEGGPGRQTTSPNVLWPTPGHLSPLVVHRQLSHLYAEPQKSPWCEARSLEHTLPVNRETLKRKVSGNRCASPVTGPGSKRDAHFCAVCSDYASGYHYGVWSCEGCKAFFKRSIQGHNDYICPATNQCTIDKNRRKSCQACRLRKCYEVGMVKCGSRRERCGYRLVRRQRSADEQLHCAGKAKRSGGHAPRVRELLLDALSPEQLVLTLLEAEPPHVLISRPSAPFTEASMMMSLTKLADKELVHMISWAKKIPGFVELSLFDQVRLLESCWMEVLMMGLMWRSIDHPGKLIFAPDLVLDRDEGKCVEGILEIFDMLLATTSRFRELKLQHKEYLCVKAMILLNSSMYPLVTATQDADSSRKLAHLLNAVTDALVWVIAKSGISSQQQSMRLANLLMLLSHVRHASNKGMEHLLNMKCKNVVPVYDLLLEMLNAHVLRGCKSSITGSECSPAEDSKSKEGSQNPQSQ
Method in brief: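 A UAS-controlled beta-lactamase reporter in ER-beta-UAS-bla HEK293T cells reports receptor activation. Compounds act for 16 hr at 37C in 2% charcoal-stripped serum, and a FRET substrate is read by fluorescence after 2 hours.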

[9] = molecular target: Estrogen receptor beta (Homo sapiens) (UniProt Q92731); test: qHTS assay to identify small molecule antagonists of the estrogen receptor beta (ER-beta) signaling pathway (AID 1259378; active = well fitted inhibition curve with a large enough effect in the signal ratio in the repeat runs, not every such curve was filed as active; the % refers to the signal ratio)
Method in brief: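 Antagonist mode: compounds added to beta-lactamase reporter HEK293T ER-beta-UAS cells stimulated with E2 (1nM final), 16 hr at 37C. LiveBLAzer B/G FRET substrate, 2 hours room temperature, fluorescence read-out.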

[10] = qHTS assay to identify small molecule agonists of the estrogen receptor beta (ER-beta) signaling pathway - cell viability counter screen (AID 1259380); note: nearly all actives have a fitted effect of over 30% in size
Method in brief: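 ER-beta-UAS-bla HEK293T cells in medium with 2% charcoal-stripped FBS, pre-incubated 6 hr, then treated 16 hr at 37C. Cytotoxicity read in the same wells by CellTiter-Glo luminescence after 30 min at room temperature.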

[11] = qHTS assay to identify small molecule antagonists of the estrogen receptor beta (ER-beta) signaling pathway - cell viability counter screen (AID 1259382);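 note: HEK293T cells carrying ER-beta-UAS-bla reporter stimulated with estradiol; series mostly up to about 92 µM; nearly all actives have a fitted effect of over 55% in size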
Method in brief: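 ER-beta-UAS-bla HEK293T cells in 2% charcoal-stripped FBS medium, treated with compound plus 1 nM 17-beta-estradiol for 16 h at 37C. Viability read by CellTiter-Glo luminescence after 30 min at room temperature in the same wells.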

[12] = qHTS assay to identify small molecule agonists or antagonists of the thyroid stimulating hormone receptor (TSHR) signaling pathway - wild type cell line counter screen (AID 1259384; calls by dose curve)
Method in brief: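 Counter screen in untransfected Hek293: compounds (15-point titration, triplicate) plus phosphodiesterase inhibitor Ro20-1724 added after 18 h plating; 30 min RT. Intracellular cAMP via competitive d2/cryptate immunoassay, 1 h incubation.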

[13] = molecular target: Thyrotropin receptor (Homo sapiens) (UniProt P16473); test: qHTS assay to identify small molecule antagonists of the thyroid stimulating hormone receptor (TSHR) signaling pathway (AID 1259385; calls by dose curve; note: nearly all actives have a fitted effect of over 20% in size)
Thyrotropin receptor (Homo sapiens), sequence (P16473 whole entry, looked up): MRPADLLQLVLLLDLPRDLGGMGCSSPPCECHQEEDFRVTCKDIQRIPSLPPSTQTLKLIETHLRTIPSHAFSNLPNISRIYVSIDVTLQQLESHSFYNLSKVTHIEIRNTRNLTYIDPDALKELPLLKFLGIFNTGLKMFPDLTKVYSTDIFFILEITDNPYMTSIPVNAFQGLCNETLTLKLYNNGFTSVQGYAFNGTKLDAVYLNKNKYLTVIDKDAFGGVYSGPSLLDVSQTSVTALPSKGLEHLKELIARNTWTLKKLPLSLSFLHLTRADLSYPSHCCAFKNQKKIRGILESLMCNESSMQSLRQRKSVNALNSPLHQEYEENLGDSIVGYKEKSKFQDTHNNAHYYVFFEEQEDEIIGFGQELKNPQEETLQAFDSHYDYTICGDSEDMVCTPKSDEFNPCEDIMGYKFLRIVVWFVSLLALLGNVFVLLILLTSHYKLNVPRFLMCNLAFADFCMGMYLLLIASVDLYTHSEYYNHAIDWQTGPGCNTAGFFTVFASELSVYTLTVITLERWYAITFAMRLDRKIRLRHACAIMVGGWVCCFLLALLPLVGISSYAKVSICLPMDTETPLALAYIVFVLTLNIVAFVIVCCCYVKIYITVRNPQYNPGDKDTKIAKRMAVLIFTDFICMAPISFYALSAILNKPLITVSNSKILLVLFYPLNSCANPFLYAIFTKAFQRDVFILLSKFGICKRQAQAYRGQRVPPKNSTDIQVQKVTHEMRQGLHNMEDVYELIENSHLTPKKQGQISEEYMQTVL
Method in brief: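 Antagonist mode: compound-treated TSHR-expressing HEK293 cells were stimulated with 1.5 ng/mL TSH (final) in presence of Ro20-1724 for 30 min at RT. HTRF cAMP detection after 1 h; each compound tested at 15 concentrations, triplicate.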

[14] = molecular target: Estrogen receptor (Homo sapiens) (UniProt P03372); test: qHTS assay to identify small molecule antagonists of the estrogen receptor alpha (ER-alpha) signaling pathway using the BG1 cell line in the presence of 0.1 nM 17-beta-estradiol (AID 1259244); note: nearly all actives have a fitted effect of over 50% in size
Estrogen receptor (Homo sapiens), sequence (P03372 whole entry, looked up): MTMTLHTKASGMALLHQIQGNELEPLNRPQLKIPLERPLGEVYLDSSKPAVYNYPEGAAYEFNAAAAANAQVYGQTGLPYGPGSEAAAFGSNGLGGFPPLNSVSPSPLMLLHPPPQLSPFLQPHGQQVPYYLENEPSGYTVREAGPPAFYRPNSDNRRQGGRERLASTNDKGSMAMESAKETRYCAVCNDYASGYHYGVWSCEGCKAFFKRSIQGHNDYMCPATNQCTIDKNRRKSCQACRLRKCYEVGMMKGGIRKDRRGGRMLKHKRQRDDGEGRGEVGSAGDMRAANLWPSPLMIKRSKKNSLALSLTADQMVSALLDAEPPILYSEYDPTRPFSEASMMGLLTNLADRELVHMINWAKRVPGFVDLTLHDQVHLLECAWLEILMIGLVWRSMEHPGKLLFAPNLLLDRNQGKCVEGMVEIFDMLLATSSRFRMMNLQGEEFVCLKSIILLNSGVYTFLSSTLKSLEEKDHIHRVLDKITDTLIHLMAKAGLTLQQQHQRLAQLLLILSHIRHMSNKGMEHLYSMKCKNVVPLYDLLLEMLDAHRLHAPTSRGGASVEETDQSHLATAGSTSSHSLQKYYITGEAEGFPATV
Method in brief: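 VM7Luc4E2 cells (endogenous full-length ER-alpha, 4×ERE-luciferase), kept 5 days in phenol red-free, charcoal-stripped FBS medium; 4,000 cells/well. Compounds added with 0.1 nM (final) 17beta-estradiol, 22 hr at 37C; luminescence read with ONE-Glo after 30 min.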

[15] = qHTS assay to identify small molecule agonists of the androgen receptor (AR) signaling pathway in the presence of an antagonist - cell viability counter screen (AID 1259379); note: nearly all actives have a fitted effect of over 25% in size; note: potency is the fitted concentration of half-maximal effect
Method in brief: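 MDA-kb2 cells (MMTV-luciferase, AR/GR), 3,000/well, 5 h attachment, then 3.0 µM nilutamide (final) and compounds at 15 concentrations. Viability by CellTiter-Fluor fluorescence after 16 h at 37 °C, 0% CO2, in the reporter wells.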

[16] = molecular target: Estrogen receptor (Homo sapiens) (UniProt P03372); test: qHTS assay to identify small molecule agonists of the estrogen receptor alpha (ER-alpha) signaling pathway in the presence of an antagonist (AID 1259383; calls by dose curve; note: top concentration of the series differs between compounds; nearly all actives have a fitted effect of over 15% in size)
Method in brief: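 VM7Luc4E2 cells express endogenous full-length ER-alpha with an ERE-luciferase reporter and were hormone-deprived for 5 days. Compounds at 15 concentrations were added with 10.0nM ICI-182,780 for 22hr at 37C. Luminescence was read with ONE-Glo.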

Measured: Potency

CC(=O)NCCO
not listed: [14] | [15] | [16]
inactive: all other assays above

Cc1ccc(N(CCO)CCO)cc1
not listed: [6] | [8] | [9] | [13] | [16]
inactive: all other assays above

CC(C)(C)C1(CCc2ccc(Cl)cc2)CO1 (stereo not drawn)
not listed: [8] | [9]
inactive: all other assays above

CC(C)(C)S
inactive: [1] | [14] | [2] | [3] | [5] | [7] | [10] | [11] | [12]

CCCCCCCCCCCCCCCCCC(=O)OCC(CC)CCCC (stereo not drawn)
not listed: [6] | [14] | [15] | [16]
inactive: all other assays above

O=C1c2ccccc2C(=O)c2c(O)ccc(O)c21
inactive: [1] | [2] | [3] | [5] | [6] | [10] | [11]

CC(C)COC(=O)COc1cc(Cl)c(Cl)cc1Cl
not listed: [10] | [15] | [16]
inactive: all other assays above

Cc1cc([N+](=O)[O-])ccc1N
active: [15] 53.8 µM
not listed: [1] | [4] | [5] | [13]
inactive: all other assays above

NC(=O)CCCCC(N)=O
not listed: [3] | [13]
inactive: all other assays above

COC(=O)c1sccc1S(N)(=O)=O
not listed: [4] | [8] | [9]
inactive: all other assays above
